The values below come from paper PMC12136788.

To fix the notation:
T1: UNK ZnF1-3 (human, UniProt Q9C0B0 31-174)
T1 sequence: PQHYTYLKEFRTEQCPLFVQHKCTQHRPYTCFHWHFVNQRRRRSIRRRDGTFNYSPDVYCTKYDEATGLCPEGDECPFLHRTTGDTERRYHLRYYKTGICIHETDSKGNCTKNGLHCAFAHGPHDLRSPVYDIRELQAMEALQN

B1: chr3:9412954:9412955:+_ENSG00000134077_ENST00000452837|hu_mus|hu_hu_hu_mus_False|58_68 (ssRNA)
RNA: GGGAGUUCUACAGUCCGACGAUCGGUUGAUAUCUCUUCUUUGAUGGCUGGAUUUUCAUAAUAGUCCAAGAUAUGAGAAUCUAAAGCGCUGCUGGCAUGCUUUUUCUUACCAUCUUUCUCAUCUGCUUUGUCUCCUUGUCCACACAACAGAGGAUUGAGCAUCA
B2: chr16:94664741:94664742:+_ENSMUSG00000040785_ENSMUST00000117648|mus_hu|mus_mus_mus_hu_False|1_78 (ssRNA)
RNA: GGGAGUUCUACAGUCCGACGAUCUGGUACUGAUCUUGGUAGCUGAUAUUCAGGAGAAAUGUUGGCCAAGGGUGUAUAUAUGCUGGUGUACUGGGGCAAACCUGGUAACACGUUUAUGUAUGCUGGCGGUGUCUGGGUGCCAAACAACAGAGGAUUGAGCAUCA
B3: chr5:37680062:37680063:+_ENSMUSG00000029121_ENSMUST00000031004|mus_hu|mus_mus_mus_hu_False|1_8 (ssRNA)
RNA: GGGAGUUCUACAGUCCGACGAUCUUUGGGUGUAGCUGGUACCUCGUACACAGGACCGUCAUACAUGCCCCUGGAAACCCCUUGCAAUCCAAAAACCUUAUUCCUGAUUUUGACGCGCUGGUACAGGUGCUCUGGGAAUGGCUUCAACAGAGGAUUGAGCAUCA
B4: chrX:98862621:98862622:+_ENSMUSG00000034160_ENSMUST00000044475|mus_hu|mus_mus_mus_hu_False|18_28 (ssRNA)
RNA: GGGAGUUCUACAGUCCGACGAUCCUGCAUCUCCUUUAGAGUGUUUCCCAUAUUAGAGUAGGCAUCAGCAAAGGUAGGACUGAUUCGAAUAGCCUCCUUAUAAUGCAUCAGUGCUUCCUGCAGCUUGCCCUGCUGCUGCAGUACCAACAGAGGAUUGAGCAUCA
B5: chr7:135840685:135840686:-_ENSMUSG00000048170_ENSMUST00000057557|mus_mus|FALSE|FALSE (ssRNA)
RNA: GGGAGUUCUACAGUCCGACGAUCCAACUCCCUUGAUUUAUCAAGGCCGACCCUGUUUCCUUGGUUAGCAGGGAAGAAUCUAAGGGACCACUGAUUGAUCUUCACACACAGCAGAUGAGAUUAACAGCAAGGUUCUAACUUUUCCAACAGAGGAUUGAGCAUCA
B6: 128051196_128051651_161_3pUTR_ENSG00000163161_ENST00000285398|human|control|control (ssRNA)
RNA: GGGAGUUCUACAGUCCGACGAUCCGCCGCCGAGGGAACCGCUUCCUGAGGGUCGUUCCCCGGGGCGUCCUCUUCAUCAUCCUCUUCAUCCUCAUAGUGCCGCUUCCUGGAUUUCUUCUUGUCGCGGUCCGCUCGGUCUCUUUUCAACAGAGGAUUGAGCAUCA
B7: chr2:27118074:27118075:-_ENSMUSG00000009621_ENSMUST00000056176|mus_mus|motif|central (ssRNA)
RNA: GGGAGUUCUACAGUCCGACGAUCCACAGAUAUAUAAUGGGAGACUUAGAUGAAAUAAUUACAACUUCCCCUCCCCCUUCGGAAAUACAAACAGAUAAAACAUAACAGGACAAAAAAAGCUACAACAACAGAAAAACAAACAGACAACAGAGGAUUGAGCAUCA
B8: chr15:12269436:12269437:+_ENSMUSG00000022200_ENSMUST00000059680|mus_mus|motif|central (ssRNA)
RNA: GGGAGUUCUACAGUCCGACGAUCUAAAAGACUUUUUCUUCUCAUUCCACAAGCCUCUAACUGUAACCUUCCUCUCAAAGCGGAUUCAAUUAACAUACAGCCACGUAAUCCAGAUGAUAUACAGUCAUUCCAAAAUGAUGUGUACAACAGAGGAUUGAGCAUCA
B9: chr16:94690093:94690094:+_ENSMUSG00000040785_ENSMUST00000117648|mus_hu|mus_mus_mus_hu_True|1_48 (ssRNA)
RNA: GGGAGUUCUACAGUCCGACGAUCGGGCUGGGAUGACGGACACACAGCCUCGAUUCCAGGGGGAAAAAGUCUUAGUCGAUACUAAUUUAAAAAGUAUAAUGAUUUUUGAAAAUCAGAUUACAUCUAUAAAAGAUGAAAGCACUUCAACAGAGGAUUGAGCAUCA
B10: chr1:235506153:235506154:+_ENSG00000152904_ENST00000391855|hu_mus|FALSE|FALSE (ssRNA)
RNA: GGGAGUUCUACAGUCCGACGAUCGAAGACAGCUACACUUACAUAUAAUAAAUAAAUCUUAAAAAAAAAAAAAAGAAAAGAUAAAUGGGAUGAAGCCACUCCUCAUUUUCAACUGAAAGAAGCUACUGAGUCUAAUCCAGAAAGCAACAGAGGAUUGAGCAUCA
B11: chr2:27118074:27118075:-_ENSMUSG00000009621_ENSMUST00000056176|mus_mus|FALSE|FALSE (ssRNA)
RNA: B7 RNA with G80U, G81A
B12: chr5:145543945:145543946:-_ENSG00000133706_ENST00000545646|hu_hu|hu_hu_hu_mus_True|1_108 (ssRNA)
RNA: GGGAGUUCUACAGUCCGACGAUCCUGAAUAGCCAGUGGUGGGAAAUAAUCAAGCCAGUGCUCUGCUUCAGAAAACUUCACUAUGUCGUCAUCAGAGAGCCCAAGGGAUUUCAUAAUGUCCCACUGGUACUUAGAAGAUCCAGCCAACAGAGGAUUGAGCAUCA
B13: chr14:62194323:62194324:+_ENSG00000100644_ENST00000337138|hu_mus|motif|central (ssRNA)
RNA: GGGAGUUCUACAGUCCGACGAUCUCUUUCAUCACAGUAAGAAAAUUUCAUAUCGAGGCUGUGUCGACUGAGAAAUGUCUUGCGGUCGGAAGGAAUUUCAAUAUUUGACGGAUGAGGAAUGGGUUCACAAAUCAGCACCAAGCACAACAGAGGAUUGAGCAUCA
B14: chrX:15845472:15845473:-_ENSG00000182287_ENST00000329235|hu_mus|motif|central (ssRNA)
RNA: GGGAGUUCUACAGUCCGACGAUCCCACAAGAAGUCAUCAGCAAGGGAGGACAGUUAUGUCAGUCCAAUUUCUUCAAGAACACGGCGUGGGGUUUCAGCUUCUUUUGCAUCCUCCUGCAGGAGAUCGGCCUGCUCAAUUGCUUUCAACAGAGGAUUGAGCAUCA
B15: chr17:8508246:8508247:-_ENSG00000133026_ENST00000269243|hu_hu|motif|central (ssRNA)
RNA: GGGAGUUCUACAGUCCGACGAUCGUACAUUUCAAUAAUAUUCUCAGAGUAAAUUGGAAGAUUCUUGUAAGGGUUUAUAACGGCACAGAAGAGUCCAGAAUAAGUAUAGAUUAGUCCUGAAUAGUAGCGAUCCUUCAGAUUAUGCAACAGAGGAUUGAGCAUCA
B16: 75584029_75587226_729_CDS_ENSG00000119638_ENST00000238616|human|control|control (ssRNA)
RNA: GGGAGUUCUACAGUCCGACGAUCCGUCUCAGCCAUGGAAUACUCAGAAUUAAGUUUCUUUGCUAGGCCAUAAUCUCCAAGUUUUAUCAGGUUUGCCUUGGUCAGAAAAAUAUUUAAUGUCUUUAUAUCUCUAUGAAGGAUUCCCAACAGAGGAUUGAGCAUCA
B17: chr19:7360422:7360423:-_ENSMUSG00000024969_ENSMUST00000032557|mus_mus|FALSE|FALSE (ssRNA)
RNA: GGGAGUUCUACAGUCCGACGAUCAUAAGGAGGACUGCCACAGAAAGUAUCCAGCUUGUUCCCAAAGGUGAAUUCGUUGCUAAAGCCAAAGUCUGCAAUCUUGAUGUUCAUAUCAGCAUCCAGGAGCAGGUUUUCUGCCUUUAGCAACAGAGGAUUGAGCAUCA
B18: chr5:56168760:56168761:+_ENSG00000095015_ENST00000399503|hu_hu|motif|central (ssRNA)
RNA: GGGAGUUCUACAGUCCGACGAUCUCUAGAAAAUAAGCAGCCAACGAGUUCCAUUCCAAACACCUGAAUCCAUGGCUCAGCGGAAUCUUUGUAAGCAGGAGGGAUUUGCUGAGUUCCAUAAUGAGUAAGGUUAAAAUUGCUCUCCAACAGAGGAUUGAGCAUCA
B19: chr17:39847130:39847131:+_ENSG00000173812_ENST00000469257|hu_mus|motif|central (ssRNA)
RNA: GGGAGUUCUACAGUCCGACGAUCAUUACAUUAUACAAGCUGUGAGGUUUUUAAACUUGUGACAAGGGACAGAAGGGAAAUUCGGCUCAUUGCAAGGAAAUCCUCACUUAAGCUUCAGAGAGCCACAAGCACUUAAAACCCAUGCAACAGAGGAUUGAGCAUCA
B20: chr18:86887116:86887117:+_ENSMUSG00000024647_ENSMUST00000068423|mus_mus|FALSE|FALSE (ssRNA)
RNA: GGGAGUUCUACAGUCCGACGAUCCGCGUCAGCUCCGCCAUUGUUAAGGGAUUCAUGAGCAAUGAGCAAUGCCAGGUUACUAAGGGAUCCCAGAGAAUAAAUUAAAAAAAAAAAAAAAUGAAAUCCACGUUGCAAGUUUGAAGCCAACAGAGGAUUGAGCAUCA
B21: chr18:86887116:86887117:+_ENSMUSG00000024647_ENSMUST00000068423|mus_mus|motif|central (ssRNA)
RNA: B20 RNA with U80G, A81G
B22: 9136497_9143069_760_3pUTR_ENSMUSG00000033499_ENSMUST00000091829|mouse|control|control (ssRNA)
RNA: GGGAGUUCUACAGUCCGACGAUCCAGAAUUCCAAUGUUUUUUUAAGUACUUCCCGAGGGUCUUCCUGGCUUUCUGGUUGAGACUCAUUUCCUCCCGUAUCGUUGUUCUCAGGCAGAGGUUCAUAUUCUGAAUGGUCCAGAGCCCAACAGAGGAUUGAGCAUCA

Positions count from the first letter of the chain named. In all, about 24,000 sequences were measured (“enrichment r”: median about 0.99, highest 2% from about 3.7 on). The sample holds the highest values, similar sequences and a random draw of the others, so the mix is not that of the screen.

This test has as its target T1, UNK ZnF1-3. The test can be described thus: nsRBNS (natural sequence RNA bind-n-seq); RBNS binding buffer (assumed for nsRBNS): 25 mM Tris pH 7.5, 150 mM KCl, 3 mM MgCl2, 0.01% Triton X-100, 500 ug/ml BSA, 20 U/ml SUPERase-In, 4 C; UNK is unkempt and MSI1 is Musashi-1; names of the RNAs are library labels; protein concentration not given here; high values mean tight binding.
On to B1, for which the binding signal was 0.465 enrichment R.

B2 had a binding signal of 0.93 enrichment R. B3: the binding signal came to 0.776 enrichment R. With B4 the figure was 1.08 enrichment R; with B5, 1.03 enrichment R.

On to B6, for which the binding signal came out at 0.493 enrichment R.

B7 came in with a binding signal of 3.78 enrichment R. In the case of B8, the binding signal came out at 0.956 enrichment R. For B9, the binding signal was found to be 0.785 enrichment R. In turn, B10 returned a binding signal of 20.8 enrichment R. As for B11, the binding signal is 4.31 enrichment R. In turn, B12 had a binding signal of 1.11 enrichment R. In turn, B13 returned a binding signal of 1.84 enrichment R. With B14 the figure was 1.01 enrichment R; with B15, 1.92 enrichment R.

B16 had a binding signal of 1.02 enrichment R. B17 yielded a binding signal of 0.665 enrichment R. On to B18, for which the binding signal stood at 1.25 enrichment R. B19 had a binding signal of 1.49 enrichment R.

With B20, the binding signal is 6.14 enrichment R.

On to B21, for which the binding signal was determined as 8.87 enrichment R. The molecule B22 displayed a binding signal of 0.744 enrichment R.
